Results with a measured potency or affinity are listed apart. Records with an inconclusive call do not appear. Activity calls are given as the source filed them.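 How the source made its calls: active means cell viability loss with a fitted half-maximal concentration at or below twice the top valid dose; inconclusive means flat curve losing 30 to 70% viability, or a poor fit; inactive means the rest.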
Assay: viability loss in HEK293T cells – cell-based, ATP luminescence, dry powder, set 3, cytotoxicity control, dose response (AID 743131)

S=c1[nH]c2ccccc2n1CCOc1ccc(Cl)cc1
outcome: inactive

Fc1cccc2c1[nH]c(=S)n2CCOc1ccccc1
outcome: inactive

Fc1ccccc1OCCn1c(=S)[nH]c2ccccc21
outcome: inactive

S=c1[nH]c2cccc(Cl)c2n1CCOc1ccccc1
outcome: inactive

S=c1[nH]c2ccccc2n1CCOc1ccccc1
outcome: inactive

CCOC(=O)c1c(-c2ccc(C(C)(C)C)cc2)csc1NC(=O)CN1CCN(C)CC1
outcome: inactive

COC(=O)C1=C(C)N(Cc2ccc(Br)cc2)C(=S)NC1c1ccc(OC)cc1 (stereo not given)
outcome: inactive

COC(=O)C1=C(C)N(Cc2ccc(Cl)cc2)C(=S)NC1c1ccc(Br)cc1 (stereo not given)
outcome: inactive

Cc1ccc(OCCn2c(C)nc3ccccc32)cc1
outcome: inactive

CCOC(=O)c1c(-c2ccc(OC)cc2)csc1NC(=O)CN(C)CC(=O)N(C)C
outcome: inactive

COC(=O)C1=C(C)N(Cc2ccc(F)cc2)C(=S)NC1c1cccc(F)c1 (stereo not given)
outcome: inactive

CCOC(=O)c1c(-c2ccc(F)cc2)csc1NC(=O)CN1CCN(C)CC1
outcome: inactive

O=c1[nH]c2ccccc2n1CCOc1ccccc1
outcome: inactive

COC(=O)C1=C(C)N(Cc2ccc(Br)cc2)C(=S)NC1c1ccc(F)cc1 (stereo not given)
outcome: inactive

CCOC(=O)c1c(-c2ccc(F)cc2)csc1NC(=O)CN1CCN(CC)CC1
outcome: inactive

Cc1ccc(OCCn2c(=S)[nH]c3ccccc32)cc1
outcome: inactive

CCOc1ccc(OCCn2c(=S)[nH]c3ccccc32)cc1
outcome: inactive

Cc1ccc(OCCn2c(SCCO)nc3ccccc32)c(C(C)C)c1
outcome: inactive

Cc1ccc2c(c1)[nH]c(=S)n2CCOc1ccccc1
outcome: inactive

Cc1ccc(OCCn2cnc3ccccc32)cc1
outcome: inactive
